Data from ChEMBL document CHEMBL1961873, “Compounds: GSK PKIS; Assays: Nanosyn kinase panel” (2012).

What was measured:
[1] = biological target: T1, Inhibitor of nuclear factor kappa-B kinase subunit epsilon (Homo sapiens) (UniProt Q14164); conditions: at 1 µM;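 further: reported values are averaged percent inhibition figures against human IKKε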
T1 sequence (whole entry): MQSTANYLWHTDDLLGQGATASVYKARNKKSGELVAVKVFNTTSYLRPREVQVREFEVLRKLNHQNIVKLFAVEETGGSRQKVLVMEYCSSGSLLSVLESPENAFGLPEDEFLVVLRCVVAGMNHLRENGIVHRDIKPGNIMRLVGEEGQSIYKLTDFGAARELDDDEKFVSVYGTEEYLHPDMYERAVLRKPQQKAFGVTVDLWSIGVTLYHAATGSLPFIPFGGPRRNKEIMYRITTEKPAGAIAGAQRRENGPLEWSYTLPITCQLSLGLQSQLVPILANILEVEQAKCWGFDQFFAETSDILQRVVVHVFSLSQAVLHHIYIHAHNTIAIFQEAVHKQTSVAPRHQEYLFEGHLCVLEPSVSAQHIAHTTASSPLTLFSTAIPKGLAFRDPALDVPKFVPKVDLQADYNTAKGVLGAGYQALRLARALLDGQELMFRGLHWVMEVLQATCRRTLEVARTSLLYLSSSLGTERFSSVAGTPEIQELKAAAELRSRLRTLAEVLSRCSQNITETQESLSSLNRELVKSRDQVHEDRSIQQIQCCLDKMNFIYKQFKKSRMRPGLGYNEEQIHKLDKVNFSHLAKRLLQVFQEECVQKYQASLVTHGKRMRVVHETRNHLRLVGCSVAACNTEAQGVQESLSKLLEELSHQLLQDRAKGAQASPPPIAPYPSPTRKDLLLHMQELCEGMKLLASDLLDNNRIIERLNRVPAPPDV

[2] = biological target: T2, Serine/threonine-protein kinase Nek1 (Homo sapiens) (UniProt Q96PY6); conditions: at 0.1 µM
T2 sequence (whole entry): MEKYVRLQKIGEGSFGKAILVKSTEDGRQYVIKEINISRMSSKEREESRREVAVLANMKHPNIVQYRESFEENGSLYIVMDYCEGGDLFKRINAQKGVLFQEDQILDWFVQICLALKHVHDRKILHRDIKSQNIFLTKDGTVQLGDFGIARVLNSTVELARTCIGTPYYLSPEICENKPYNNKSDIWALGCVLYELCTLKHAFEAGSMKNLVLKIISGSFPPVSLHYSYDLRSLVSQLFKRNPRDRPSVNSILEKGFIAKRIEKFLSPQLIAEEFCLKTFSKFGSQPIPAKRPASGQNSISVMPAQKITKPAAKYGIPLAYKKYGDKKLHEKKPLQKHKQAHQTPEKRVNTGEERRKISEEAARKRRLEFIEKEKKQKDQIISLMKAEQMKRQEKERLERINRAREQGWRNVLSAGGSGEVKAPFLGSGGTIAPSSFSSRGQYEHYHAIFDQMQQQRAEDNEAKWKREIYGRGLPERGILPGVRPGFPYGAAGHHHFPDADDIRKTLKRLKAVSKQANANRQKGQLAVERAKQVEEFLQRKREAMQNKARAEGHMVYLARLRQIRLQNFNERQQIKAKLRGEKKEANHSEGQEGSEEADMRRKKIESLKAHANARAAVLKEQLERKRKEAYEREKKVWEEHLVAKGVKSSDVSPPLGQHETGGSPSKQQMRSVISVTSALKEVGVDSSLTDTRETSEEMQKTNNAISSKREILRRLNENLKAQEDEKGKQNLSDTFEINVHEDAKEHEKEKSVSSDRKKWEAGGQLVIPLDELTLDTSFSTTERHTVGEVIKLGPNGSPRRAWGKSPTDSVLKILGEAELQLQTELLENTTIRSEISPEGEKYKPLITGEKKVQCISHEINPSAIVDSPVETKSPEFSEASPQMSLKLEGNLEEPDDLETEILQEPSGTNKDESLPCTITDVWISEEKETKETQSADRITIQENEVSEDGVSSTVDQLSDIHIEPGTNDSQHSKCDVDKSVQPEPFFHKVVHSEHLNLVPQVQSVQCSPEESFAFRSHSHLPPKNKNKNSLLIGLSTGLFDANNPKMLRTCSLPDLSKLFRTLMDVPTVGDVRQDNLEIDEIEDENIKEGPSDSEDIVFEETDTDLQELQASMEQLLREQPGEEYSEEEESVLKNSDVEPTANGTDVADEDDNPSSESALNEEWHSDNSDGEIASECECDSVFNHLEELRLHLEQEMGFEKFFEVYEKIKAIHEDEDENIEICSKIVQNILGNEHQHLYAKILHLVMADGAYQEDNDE

[3] = biological target: T2, Serine/threonine-protein kinase Nek1 (Homo sapiens); conditions: at 1 µM
[4] = biological target: T3, Serine/threonine-protein kinase Nek2 (Homo sapiens) (UniProt P51955); conditions: at 0.1 µM
T3 sequence (whole entry): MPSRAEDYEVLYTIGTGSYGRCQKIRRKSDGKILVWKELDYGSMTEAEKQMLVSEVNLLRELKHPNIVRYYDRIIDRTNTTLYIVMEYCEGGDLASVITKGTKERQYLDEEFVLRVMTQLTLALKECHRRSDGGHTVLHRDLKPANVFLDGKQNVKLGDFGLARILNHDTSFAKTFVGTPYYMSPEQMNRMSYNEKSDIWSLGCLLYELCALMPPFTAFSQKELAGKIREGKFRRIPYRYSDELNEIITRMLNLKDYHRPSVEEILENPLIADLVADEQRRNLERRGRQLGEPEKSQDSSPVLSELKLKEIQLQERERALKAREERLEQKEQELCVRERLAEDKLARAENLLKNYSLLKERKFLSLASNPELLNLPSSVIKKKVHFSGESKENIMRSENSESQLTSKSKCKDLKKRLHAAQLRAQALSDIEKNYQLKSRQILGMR

[5] = biological target: T3, Serine/threonine-protein kinase Nek2 (Homo sapiens); conditions: at 1 µM
[6] = biological target: Serine/threonine-protein kinase Nek6 (Homo sapiens) (UniProt Q9HC98); conditions: at 0.1 µM
[7] = biological target: Serine/threonine-protein kinase Nek6 (Homo sapiens) (UniProt Q9HC98); conditions: at 1 µM
[8] = biological target: Serine/threonine-protein kinase Nek7 (Homo sapiens) (UniProt Q8TDX7); conditions: at 0.1 µM
[9] = biological target: Serine/threonine-protein kinase Nek7 (Homo sapiens) (UniProt Q8TDX7); conditions: at 1 µM
[10] = biological target: T4, Serine/threonine-protein kinase Nek9 (Homo sapiens) (UniProt Q8TD19); conditions: at 0.1 µM
T4 sequence (whole entry): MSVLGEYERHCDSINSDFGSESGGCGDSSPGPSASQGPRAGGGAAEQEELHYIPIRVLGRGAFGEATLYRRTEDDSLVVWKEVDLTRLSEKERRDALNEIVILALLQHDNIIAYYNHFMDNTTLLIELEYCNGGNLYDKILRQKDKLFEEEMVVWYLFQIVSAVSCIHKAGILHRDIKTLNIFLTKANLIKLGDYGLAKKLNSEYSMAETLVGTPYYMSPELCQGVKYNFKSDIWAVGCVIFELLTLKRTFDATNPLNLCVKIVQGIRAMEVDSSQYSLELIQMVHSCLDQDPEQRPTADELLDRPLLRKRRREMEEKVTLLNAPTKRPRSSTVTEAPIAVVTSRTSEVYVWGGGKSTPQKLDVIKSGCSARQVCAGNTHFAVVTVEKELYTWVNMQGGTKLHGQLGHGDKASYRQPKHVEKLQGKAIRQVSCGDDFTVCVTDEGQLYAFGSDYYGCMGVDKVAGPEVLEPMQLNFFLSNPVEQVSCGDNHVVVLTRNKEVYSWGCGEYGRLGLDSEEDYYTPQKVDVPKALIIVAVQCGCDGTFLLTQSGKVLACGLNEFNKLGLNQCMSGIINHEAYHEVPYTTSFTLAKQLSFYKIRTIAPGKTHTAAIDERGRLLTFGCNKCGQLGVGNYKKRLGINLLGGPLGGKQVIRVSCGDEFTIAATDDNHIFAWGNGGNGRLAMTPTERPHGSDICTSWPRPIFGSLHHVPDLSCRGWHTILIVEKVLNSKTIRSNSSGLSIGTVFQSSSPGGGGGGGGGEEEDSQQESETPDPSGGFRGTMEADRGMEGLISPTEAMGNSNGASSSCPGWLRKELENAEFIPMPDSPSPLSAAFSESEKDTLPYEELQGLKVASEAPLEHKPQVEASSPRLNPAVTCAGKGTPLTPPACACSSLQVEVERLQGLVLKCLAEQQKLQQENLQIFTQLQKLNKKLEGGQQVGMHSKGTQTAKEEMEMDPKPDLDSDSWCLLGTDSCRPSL

[11] = biological target: T4, Serine/threonine-protein kinase Nek9 (Homo sapiens); conditions: at 1 µM
[12] = biological target: Serine/threonine-protein kinase PLK1 (Homo sapiens) (UniProt P53350); conditions: at 0.1 µM
[13] = biological target: Serine/threonine-protein kinase PLK1 (Homo sapiens) (UniProt P53350); conditions: at 1 µM
[14] = biological target: T5, Dual specificity protein kinase TTK (Homo sapiens) (UniProt P33981); conditions: at 0.1 µM
T5 sequence (whole entry): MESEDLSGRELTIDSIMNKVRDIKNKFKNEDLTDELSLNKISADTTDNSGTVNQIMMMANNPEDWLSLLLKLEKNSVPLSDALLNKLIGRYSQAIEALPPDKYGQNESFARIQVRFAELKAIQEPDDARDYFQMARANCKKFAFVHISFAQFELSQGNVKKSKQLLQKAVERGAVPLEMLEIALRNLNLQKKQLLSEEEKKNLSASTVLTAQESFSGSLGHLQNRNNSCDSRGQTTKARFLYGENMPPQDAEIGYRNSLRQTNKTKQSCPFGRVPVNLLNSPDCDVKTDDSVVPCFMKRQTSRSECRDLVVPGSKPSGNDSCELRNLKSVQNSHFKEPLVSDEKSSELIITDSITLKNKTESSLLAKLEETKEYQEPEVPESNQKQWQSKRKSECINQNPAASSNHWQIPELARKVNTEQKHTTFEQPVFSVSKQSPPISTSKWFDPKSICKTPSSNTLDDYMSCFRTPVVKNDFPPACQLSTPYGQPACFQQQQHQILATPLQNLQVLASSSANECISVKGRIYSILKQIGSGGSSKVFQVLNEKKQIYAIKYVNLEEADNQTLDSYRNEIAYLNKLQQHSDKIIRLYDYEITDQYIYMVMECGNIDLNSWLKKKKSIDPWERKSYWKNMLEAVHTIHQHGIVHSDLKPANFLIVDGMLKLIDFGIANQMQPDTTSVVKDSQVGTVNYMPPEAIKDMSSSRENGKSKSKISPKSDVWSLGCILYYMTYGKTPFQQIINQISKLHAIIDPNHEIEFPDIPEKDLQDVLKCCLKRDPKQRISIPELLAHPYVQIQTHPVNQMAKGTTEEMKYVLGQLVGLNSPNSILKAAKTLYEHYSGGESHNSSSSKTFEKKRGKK

[15] = test system: T6, Receptor-type tyrosine-protein kinase FLT3 (Homo sapiens), P36888 [D835Y]; conditions: at 1 µM
T6 sequence (whole entry): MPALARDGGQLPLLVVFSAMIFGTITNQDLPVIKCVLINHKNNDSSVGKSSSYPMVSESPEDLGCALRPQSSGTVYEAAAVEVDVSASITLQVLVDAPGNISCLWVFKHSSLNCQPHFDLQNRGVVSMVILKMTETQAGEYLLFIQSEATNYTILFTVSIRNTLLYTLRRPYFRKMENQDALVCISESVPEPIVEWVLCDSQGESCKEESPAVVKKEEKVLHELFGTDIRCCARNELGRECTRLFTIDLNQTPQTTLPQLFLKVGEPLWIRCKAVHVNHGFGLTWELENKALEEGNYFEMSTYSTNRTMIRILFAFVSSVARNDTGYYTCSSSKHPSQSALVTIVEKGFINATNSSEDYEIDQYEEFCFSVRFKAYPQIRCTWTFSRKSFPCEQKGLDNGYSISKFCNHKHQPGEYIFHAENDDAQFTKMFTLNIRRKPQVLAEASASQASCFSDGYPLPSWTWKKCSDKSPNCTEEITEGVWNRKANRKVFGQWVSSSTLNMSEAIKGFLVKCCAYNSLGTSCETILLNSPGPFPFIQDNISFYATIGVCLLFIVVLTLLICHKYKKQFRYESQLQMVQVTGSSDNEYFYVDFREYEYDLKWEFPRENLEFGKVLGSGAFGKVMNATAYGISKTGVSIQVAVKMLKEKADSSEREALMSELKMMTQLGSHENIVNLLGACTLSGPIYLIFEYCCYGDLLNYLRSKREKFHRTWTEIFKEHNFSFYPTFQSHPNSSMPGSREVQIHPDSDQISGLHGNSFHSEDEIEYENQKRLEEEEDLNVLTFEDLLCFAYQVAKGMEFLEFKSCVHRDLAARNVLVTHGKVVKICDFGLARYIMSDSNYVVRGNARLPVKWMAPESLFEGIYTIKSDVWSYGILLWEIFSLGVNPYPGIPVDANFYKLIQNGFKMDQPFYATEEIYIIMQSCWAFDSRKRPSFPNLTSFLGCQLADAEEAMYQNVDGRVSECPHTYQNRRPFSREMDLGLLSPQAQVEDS

[16] = biological target: Vascular endothelial growth factor receptor 3 (Homo sapiens) (UniProt P35916); conditions: at 0.1 µM
[17] = biological target: Vascular endothelial growth factor receptor 3 (Homo sapiens) (UniProt P35916); conditions: at 1 µM
[18] = biological target: Macrophage colony-stimulating factor 1 receptor (Homo sapiens) (UniProt P07333); conditions: at 0.1 µM
[19] = biological target: Macrophage colony-stimulating factor 1 receptor (Homo sapiens) (UniProt P07333); conditions: at 1 µM
[20] = biological target: Tyrosine-protein kinase Fyn (Homo sapiens) (UniProt P06241); conditions: at 0.1 µM
Tyrosine-protein kinase Fyn (Homo sapiens), sequence (P06241 2-537 limits assumed): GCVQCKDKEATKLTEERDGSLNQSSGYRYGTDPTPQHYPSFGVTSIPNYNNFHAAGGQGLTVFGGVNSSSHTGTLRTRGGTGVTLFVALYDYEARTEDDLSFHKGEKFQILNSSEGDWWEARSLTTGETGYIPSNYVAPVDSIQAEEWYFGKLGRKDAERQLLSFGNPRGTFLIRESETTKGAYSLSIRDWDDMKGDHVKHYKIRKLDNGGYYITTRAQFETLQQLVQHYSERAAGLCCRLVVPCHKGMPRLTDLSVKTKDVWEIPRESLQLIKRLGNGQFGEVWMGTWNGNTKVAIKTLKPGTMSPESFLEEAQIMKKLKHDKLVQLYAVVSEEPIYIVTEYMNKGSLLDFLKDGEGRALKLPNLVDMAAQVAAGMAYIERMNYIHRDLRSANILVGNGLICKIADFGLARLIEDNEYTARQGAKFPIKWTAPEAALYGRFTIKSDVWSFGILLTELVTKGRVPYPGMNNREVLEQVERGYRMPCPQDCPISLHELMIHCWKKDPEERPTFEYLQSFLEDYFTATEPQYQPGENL

Serine/threonine-protein kinase Nek6 (Homo sapiens), sequence (Q9HC98 whole entry): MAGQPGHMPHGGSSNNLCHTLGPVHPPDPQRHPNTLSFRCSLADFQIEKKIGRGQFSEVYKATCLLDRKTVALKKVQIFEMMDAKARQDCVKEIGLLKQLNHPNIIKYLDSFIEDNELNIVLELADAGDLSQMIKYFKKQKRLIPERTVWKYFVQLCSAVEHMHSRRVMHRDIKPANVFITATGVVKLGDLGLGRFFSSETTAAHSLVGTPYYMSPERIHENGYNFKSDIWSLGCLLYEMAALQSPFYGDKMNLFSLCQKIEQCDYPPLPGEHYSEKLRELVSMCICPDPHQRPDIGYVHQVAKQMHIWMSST
Serine/threonine-protein kinase PLK1 (Homo sapiens), sequence (P53350 whole entry): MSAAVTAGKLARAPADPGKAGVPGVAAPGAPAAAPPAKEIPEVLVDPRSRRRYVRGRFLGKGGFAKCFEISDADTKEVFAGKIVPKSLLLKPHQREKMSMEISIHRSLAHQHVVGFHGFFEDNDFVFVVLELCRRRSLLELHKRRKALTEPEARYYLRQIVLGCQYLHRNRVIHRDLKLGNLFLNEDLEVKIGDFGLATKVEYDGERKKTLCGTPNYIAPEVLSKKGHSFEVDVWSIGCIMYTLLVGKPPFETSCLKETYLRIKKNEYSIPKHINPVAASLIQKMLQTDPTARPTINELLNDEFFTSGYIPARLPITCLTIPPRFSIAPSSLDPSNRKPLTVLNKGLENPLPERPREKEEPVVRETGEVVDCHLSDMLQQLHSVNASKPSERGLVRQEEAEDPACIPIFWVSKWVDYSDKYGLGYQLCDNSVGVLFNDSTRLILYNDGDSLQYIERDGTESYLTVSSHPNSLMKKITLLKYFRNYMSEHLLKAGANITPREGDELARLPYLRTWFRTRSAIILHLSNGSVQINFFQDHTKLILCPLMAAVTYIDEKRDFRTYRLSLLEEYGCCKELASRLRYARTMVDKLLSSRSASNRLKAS
Vascular endothelial growth factor receptor 3 (Homo sapiens), sequence (P35916 whole entry): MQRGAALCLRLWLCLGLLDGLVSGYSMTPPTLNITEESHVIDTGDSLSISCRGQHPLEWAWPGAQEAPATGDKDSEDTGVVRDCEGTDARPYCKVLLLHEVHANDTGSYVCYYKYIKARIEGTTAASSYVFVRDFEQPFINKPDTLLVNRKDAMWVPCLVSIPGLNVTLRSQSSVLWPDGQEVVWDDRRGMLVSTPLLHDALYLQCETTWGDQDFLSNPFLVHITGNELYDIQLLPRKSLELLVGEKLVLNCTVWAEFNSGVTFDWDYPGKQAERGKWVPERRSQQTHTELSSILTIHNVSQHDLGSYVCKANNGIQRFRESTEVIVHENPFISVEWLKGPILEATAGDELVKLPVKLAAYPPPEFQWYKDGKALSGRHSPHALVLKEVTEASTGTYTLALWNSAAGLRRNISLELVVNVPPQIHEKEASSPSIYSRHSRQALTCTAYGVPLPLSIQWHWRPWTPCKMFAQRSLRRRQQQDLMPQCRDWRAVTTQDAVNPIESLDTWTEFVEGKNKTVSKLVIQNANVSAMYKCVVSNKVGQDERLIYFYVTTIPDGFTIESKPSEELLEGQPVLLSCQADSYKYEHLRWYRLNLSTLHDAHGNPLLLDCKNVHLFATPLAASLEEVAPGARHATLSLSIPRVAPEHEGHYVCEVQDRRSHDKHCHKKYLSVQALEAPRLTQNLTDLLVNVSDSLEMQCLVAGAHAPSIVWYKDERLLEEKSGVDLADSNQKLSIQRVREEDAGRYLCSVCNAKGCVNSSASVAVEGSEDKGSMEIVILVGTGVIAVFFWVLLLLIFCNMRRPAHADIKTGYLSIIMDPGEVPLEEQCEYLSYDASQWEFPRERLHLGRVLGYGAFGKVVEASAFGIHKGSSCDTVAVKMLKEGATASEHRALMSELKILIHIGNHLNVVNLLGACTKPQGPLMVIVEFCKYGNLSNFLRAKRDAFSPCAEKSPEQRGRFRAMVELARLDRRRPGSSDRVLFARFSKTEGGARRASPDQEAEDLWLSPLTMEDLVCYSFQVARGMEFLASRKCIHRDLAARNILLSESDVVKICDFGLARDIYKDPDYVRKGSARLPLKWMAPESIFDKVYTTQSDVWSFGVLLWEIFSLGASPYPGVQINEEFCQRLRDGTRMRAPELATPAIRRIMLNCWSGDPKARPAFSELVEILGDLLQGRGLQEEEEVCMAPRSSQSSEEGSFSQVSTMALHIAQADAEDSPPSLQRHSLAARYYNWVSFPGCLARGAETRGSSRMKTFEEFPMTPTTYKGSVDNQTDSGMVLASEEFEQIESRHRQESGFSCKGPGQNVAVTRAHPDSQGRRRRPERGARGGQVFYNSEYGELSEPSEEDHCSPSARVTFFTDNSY
Macrophage colony-stimulating factor 1 receptor (Homo sapiens), sequence (P07333 whole entry): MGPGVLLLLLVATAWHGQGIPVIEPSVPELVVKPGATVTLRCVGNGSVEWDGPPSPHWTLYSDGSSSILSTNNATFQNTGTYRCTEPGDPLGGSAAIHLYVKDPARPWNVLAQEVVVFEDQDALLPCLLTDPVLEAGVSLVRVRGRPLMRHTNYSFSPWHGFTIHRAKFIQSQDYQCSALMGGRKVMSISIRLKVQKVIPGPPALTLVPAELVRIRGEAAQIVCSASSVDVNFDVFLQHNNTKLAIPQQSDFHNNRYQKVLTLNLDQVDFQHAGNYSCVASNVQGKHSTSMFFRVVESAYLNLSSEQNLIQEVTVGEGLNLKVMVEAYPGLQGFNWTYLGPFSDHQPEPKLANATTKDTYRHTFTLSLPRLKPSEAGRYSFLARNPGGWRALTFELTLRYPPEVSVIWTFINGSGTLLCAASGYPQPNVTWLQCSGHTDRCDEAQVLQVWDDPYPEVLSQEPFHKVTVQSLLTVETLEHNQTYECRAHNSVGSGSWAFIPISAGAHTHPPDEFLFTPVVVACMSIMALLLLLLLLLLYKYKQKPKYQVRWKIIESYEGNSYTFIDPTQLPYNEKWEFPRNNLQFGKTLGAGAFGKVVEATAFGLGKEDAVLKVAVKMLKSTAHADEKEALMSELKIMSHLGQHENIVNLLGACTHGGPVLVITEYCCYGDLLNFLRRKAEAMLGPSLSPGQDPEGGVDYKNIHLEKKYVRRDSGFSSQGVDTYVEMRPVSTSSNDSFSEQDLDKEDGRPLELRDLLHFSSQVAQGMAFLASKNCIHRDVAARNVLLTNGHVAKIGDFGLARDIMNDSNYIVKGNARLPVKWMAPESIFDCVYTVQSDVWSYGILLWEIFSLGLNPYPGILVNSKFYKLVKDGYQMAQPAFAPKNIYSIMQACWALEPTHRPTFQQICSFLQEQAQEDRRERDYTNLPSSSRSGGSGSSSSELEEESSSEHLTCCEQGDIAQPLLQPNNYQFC
Serine/threonine-protein kinase Nek7 (Homo sapiens), sequence (Q8TDX7 whole entry, looked up): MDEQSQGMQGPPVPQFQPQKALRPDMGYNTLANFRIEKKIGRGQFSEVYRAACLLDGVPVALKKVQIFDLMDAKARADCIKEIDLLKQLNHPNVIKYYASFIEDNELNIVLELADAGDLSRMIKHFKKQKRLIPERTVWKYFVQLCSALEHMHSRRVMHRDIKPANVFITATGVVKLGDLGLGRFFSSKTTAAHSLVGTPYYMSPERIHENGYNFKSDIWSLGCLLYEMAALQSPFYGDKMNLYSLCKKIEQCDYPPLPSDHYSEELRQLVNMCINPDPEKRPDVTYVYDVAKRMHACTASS

Row | Structure (SMILES) | inhibition [1] | inhibition [2] | inhibition [3] | inhibition [4] | inhibition [5] | inhibition [6] | inhibition [7] | inhibition [8] | inhibition [9] | inhibition [10] | inhibition [11] | inhibition [12] | inhibition [13] | inhibition [14] | inhibition [15] | inhibition [16] | inhibition [17] | inhibition [18] | inhibition [19] | inhibition [20]
1 | CCN(CC)S(=O)(=O)c1ccc(OC)c(Nc2ncc(-c3ccccc3)o2)c1 | 1.73% | -0.43% | 1.95% | 0.46% | -0.71% | 1.9% | 1.12% | -0.6% | -0.03% | 2.38% | 1.83% | 0.06% | 0.24% | 2.04% | 69.9% | 30.9% | 85.5% | 42.4% | 84.8% | 6.94%
2 | CC1=C(C(=O)Nc2cc(Cl)c3[nH]ncc3c2)C(c2ccc(C(F)(F)F)cc2)CC(=O)N1 (stereo not given) | 5.11% | 2.99% | 3.61% | 4.1% | 4.83% | 2.7% | 2.6% | 4.35% | 3.32% | 5.83% | 8.4% | 4.17% | 4.12% | 5.88% | 1.66% | -0.3% | -1.34% | 5.21% | 1.8% | 0.13%
3 | Cc1ccc(O)cc1Nc1ccnc2cc(-c3ccccn3)ccc12 | 4.69% | 2.99% | 2.32% | 5.83% | 4.75% | 5.8% | -1.66% | 3.67% | 3.3% | 2.78% | -1.26% | 3.38% | 4.98% | 6.34% | 4.47% | 62.5% | 88.8% | 4.3% | 20.4% | 55.6%
